From PubChem BioAssay
JMJD2A Tudor inh: blocks the human JMJD2A Tudor domain; O75164; AlphaScreen JMJD2A-Tudor / H3K4me3 peptide binding; Potency, µM (highest dose often 114 µM), without a hit: at the top dose activity change, negative = inhibition, hits mostly inhibitors; 390,000 tested, 4.4% active; AID 504339; also: % is scaled to controls: 0 for no effect and ±100 for the full control effect; nearly all actives have a fitted effect of over 50% in size
ALOX12 inh: inhibitors of human 12S-lipoxygenase ALOX12; P18054; purified 12hLO, xylenol orange hydroperoxide absorbance; Potency, µM (titrated, usually from 108 µM), for the others: at the highest dose activity change, negative = inhibition, hits mostly inhibitors; 580,000 tested, 1.1% active; also: % is scaled to controls: 0 for no effect and ±100 for the full control effect
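Hydroperoxide product was detected by ferrous iron/xylenol orange as the 573 to 405 nm absorbance ratio. Arachidonic acid at 40 uM (final) was turned over for 30 min at room temperature by 150 nM human 12hLO, pH 7.0 Hepes buffer, after 15 min compound preincubation.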
Sfp PPTase inh: inhibitors of Bacillus subtilis Sfp phosphopantetheinyl transferase. Biochemical Sfp PPTase activity, qHTS. Potency, µM, for inactives: largest response in the series, negative = inhibition, most hits filed as inhibitors. 310,000 tested, 3.5% active. AID 1490;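 also: the enzyme is Sfp with the accession as filed and its product quenches rhodamine fluorescence; 0% = enzyme reaction without inhibitor and -100% = no enzyme wells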
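Sfp 15 nM + cpd, 15 min RT; start w/ rhodamine-CoA 5 uM, BHQ-2-YbbR 12.5 uM (final); 50 mM Hepes pH 7.6, 10 mM MgCl2, 0.01% NP-40, 0.01% BSA; read 525/598 nm at 0 and 30 min.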
HP1b binding inh: inhibitors of HP1-beta chromodomain binding to methylated histone tails; AlphaScreen HP1-beta / biotin-H3K9me3 peptide binding; Potency, µM (doses to about 114 µM), inactives show at the highest dose activity change, negative = inhibition, actives largely listed as inhibitors; 390,000 tested, 0.56% active; also: nearly all actives have a fitted effect of over 70% in size
Target sequence (P83916 whole entry, looked up): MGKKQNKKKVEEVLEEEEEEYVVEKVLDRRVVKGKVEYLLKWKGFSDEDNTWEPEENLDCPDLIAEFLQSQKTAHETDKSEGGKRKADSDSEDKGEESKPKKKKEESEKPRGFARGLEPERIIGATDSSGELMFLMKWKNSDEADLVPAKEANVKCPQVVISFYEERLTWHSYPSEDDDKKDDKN
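AlphaScreen: HP1-beta (50 nM) preformed 30 min with biotin-H3(1-18)K9me3 peptide (50 nM) in PBS pH 7.4, 0.01% Tween-20. Compound added for 30 min at RT, then streptavidin donor/nickel chelate acceptor beads (10 ug/mL) for 30 min.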
G9a inh: blocks human histone lysine methyltransferase G9a | Q96KQ7 | G9a H3K9 monomethylation, AlphaScreen, 2 h | Potency, µM (doses to about 102 µM), without a hit: at the top dose activity, negative = inhibition, hits mostly inhibitors | 350,000 tested, 8.8% active | AID 504332; also: % is scaled to controls: 0 for no effect and ±100 for the full control effect; nearly all actives have a fitted effect of over 75% in size
Target sequence (Q96KQ7 913-1193 limits assumed): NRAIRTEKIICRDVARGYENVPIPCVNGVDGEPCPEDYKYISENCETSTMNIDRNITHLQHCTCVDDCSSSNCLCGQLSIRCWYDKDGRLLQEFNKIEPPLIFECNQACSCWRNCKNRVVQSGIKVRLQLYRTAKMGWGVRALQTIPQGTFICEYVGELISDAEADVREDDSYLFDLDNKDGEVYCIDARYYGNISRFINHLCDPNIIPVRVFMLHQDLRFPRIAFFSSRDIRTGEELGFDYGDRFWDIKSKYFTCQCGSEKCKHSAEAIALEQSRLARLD
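Methyltransferase reactions run at room temperature for 2 h (20 nM enzyme, 500 nM biotin-H3K9 peptide, 20 uM SAM) after a 15 min compound preincubation; product detected by AlphaScreen beads and anti-H3K9me1 antibody.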
BAZ2B inh: inhibitors of human BAZ2B bromodomain; Potency, µM (highest dose often 114 µM), inactives show top-dose activity change, negative = inhibition, hits mostly inhibitors; 360,000 tested, 4.4% active; AlphaScreen BAZ2B-H3K14Ac peptide displacement; Q9UIF8; AID 504333; also: % is scaled to controls: 0 for no effect and ±100 for the full control effect; nearly all actives have a fitted effect of over 60% in size
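In this displacement format the biotinylated H3(5-23) peptide acetylated at Lys14 serves as ligand at 50 nM, with BAZ2B at 50 nM in PBS pH 7.4 containing 0.01% Tween-20. Donor and acceptor beads are 10 ug/mL final.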
Numbers without * were called inactive; i = inactive; ? = inconclusive; · = not tested or not shown; [ ] = remark or other dose. The list is not random: actives were taken first. Their share in the collection is about 8.7%. Calls follow the shape of the dose curve; as a rule, active = well fitted curve in the direction sought with a large enough effect; inconclusive = small, poorly fitted or top-dose-only effect, or another doubt; inactive = no such curve, though single readings can be large; an effect the other way counts as inactive or inconclusive. Potency is read from the fitted curve at half-maximal effect.

SMILES | JMJD2A Tudor inh | ALOX12 inh | Sfp PPTase inh | HP1b binding inh | G9a inh | BAZ2B inh
CN=c1scc(C)n1/N=C/c1cc(Br)c(O)c(OC)c1 | ? | -29% | -14% | -19% | 7.9µM* | 40µM*
CCOc1cccc(C2C(C(=O)c3cccs3)=C(O)C(=O)N2Cc2cccnc2)c1 (stereo not drawn) | -13% | -4% | 14% | 30% | 56µM* | -29%
COc1ccccc1-c1nc(COC(=O)C2=CN(Cc3ccccc3)S(=O)(=O)N=C2C)no1 | · | 9% | · | · | · | ·
C=CCOC(=O)C1=C(C)N=C2SC=C(CC(=O)NCC3CC3)N2C1c1ccc(OC)c(OC)c1 (stereo not drawn) | · | 10% | · | · | · | ·
C(=N\Nc1nc(-c2cccnc2)nc2ccccc12)/c1ccccc1 | -13% | 0% | -18% | 21% | 6% | -8%
N#Cc1ccsc1NC(=O)c1cccc([N+](=O)[O-])c1 | -17% | -7% | 40µM* | 7% | -32% | -4%
O=C(Nc1nccs1)[C@@H]1C[C@@H](c2ccc(F)cc2)N(Cc2ccccc2)C1 | · | 19%[176 µM] | · | · | · | ·
O=c1[nH]c2ccccc2nc1/C=C(\O)c1cccs1 | -7% | -1% | 1% | 17% | · | 7%
S=C(NCCCc1cnc[nH]1)NCCCN(Cc1ccc(Cl)cc1)c1cc(-c2ccccc2)ccn1 | 56µM* | · | · | ? | · | ·
N#CC(C(=O)Nc1cccc(C(F)(F)F)c1)=C1CCCC1 | · | -62% | · | · | · | ·
COCc1cc(=O)n(CC(=O)Nc2cc(Cl)ccc2OC)c(N2CCOCC2)n1 | · | 19% | · | · | · | ·
NS(=O)(=O)c1cccc(NC(=S)NCc2ccc3c(c2)OCO3)c1 | -20% | -24% | -20% | 3% | 50µM* | -19%
CC(C)CCNC(=O)CC1Nc2c3ccccc3nc(=S)n2C1=O (stereo not drawn) | 11% | 0% | -16% | 38% | 56µM* | -31%
CC1=NOC(=O)/C1=C/c1ccc2c(c1)OCO2 | -1% | ? | 1% | 33% | 56µM* | ?
CCOc1ccc(C(c2c(C)[nH]n(-c3ccccc3)c2=O)c2c(C)[nH]n(-c3ccccc3)c2=O)cc1OC | ? | 50µM* | · | ? | 8.9µM* | ?
CC(OC(=O)c1ccccc1NCCO)C(=O)NCC(=O)Nc1ccc(F)c(F)c1F (stereo not drawn) | 10% | -22% | 11% | 16% | 28µM* | -2%
COc1ccc(C(CC(=O)N2CCCC(C)C2)c2c(OC)cc(OC)c3ccc(=O)oc23)cc1 (stereo not drawn) | -24% | 1% | -2% | 8% | -15%[59 µM] | 1%
Cc1nn(C)c(Cl)c1CN1CCC(CO)(CCOc2ccccc2)CC1 | -7% | -15% | -1% | 18% | 4% | ?
CCN(C(=O)c1ccco1)c1nc(-c2ccccc2)cs1 | · | -10% | · | · | · | ·
Cc1noc2c(-c3ccc4c(ccn4C)c3)cc(-c3cccnc3)nc12 | · | 48%[176 µM] | · | · | · | ·
Cc1sc2nc(SCc3noc(C(C)(C)C)n3)n(C)c(=O)c2c1C | · | -26% | · | · | · | ·
Oc1ccc(Br)cc1-c1n[nH]c(=S)n1Cc1ccccc1 | ? | -27% | -15% | 16% | 6.3µM* | -23%
COc1ccc(/C=N/Nc2ncccc2[N+](=O)[O-])c(OC)c1 | 50µM* | -16% | 9% | ? | 28µM* | 40µM*
O=C(O)/C(CC(=O)c1ccc(Cl)cc1)=N/Nc1ccc([N+](=O)[O-])cc1[N+](=O)[O-] | 40µM* | ? | 2% | -38% | -4%[2.33 µM] | 40µM*
CCOCCOC1CCN(C(=O)CCc2ccccc2)CC1 | · | 8% | · | · | · | ·
SMILES | JMJD2A Tudor inh | ALOX12 inh | Sfp PPTase inh | HP1b binding inh | G9a inh | BAZ2B inh
COc1ccccc1Cc1nc(-c2nnn3c2COC(c2ccc(C)cc2)C3)no1 (stereo not drawn) | · | 1% | · | · | · | ·
CCS(=O)(=O)CCSC(C)C(=O)O (stereo not drawn) | · | 38% | · | · | · | ·
C#CCOc1c(Br)cc(/C=C2/C(=O)ON=C2C)cc1OCC | -13% | 11µM* | -68% | 13% | 45µM* | ?
Cc1cccc(OC(C)C(=O)Nc2ccccc2C(=O)N2CCCCC2)c1 (stereo not drawn) | -13% | -10% | -20% | 16%[57 µM] | 35µM* | -7%
CCCCN(C(=O)c1cc(CC)c(C)s1)c1c(N)n(CC(C)C)c(=O)[nH]c1=O | -7% | i | 8% | 33% | -3% | -26%
CC(C)OCCOc1ccc2oc(-c3ccco3)cc(=O)c2c1 | ? | ? | 8% | ? | -3%[59 µM] | 56µM*
Cc1ccc(S(=O)(=O)N(C)Cc2c(C)nn(-c3ccccc3)c2C)cc1 | · | -52% | · | · | · | ·
O=C1C2C3C=CC(C4CC34)C2C(=O)N1/N=C/c1ccc(-c2cccc([N+](=O)[O-])c2)o1 (stereo not drawn) | -34% | 0% | -8% | -6% | ? | ?
COc1ccc(NS(=O)(=O)c2cc(NC(=O)c3ccc(=O)[nH]c3)ccc2N2CCCC2)cc1 | ? | 0% | -17% | -14% | · | 40µM*
COc1ccc(-c2cc(C(=O)O)c3ccccc3n2)c(OC)c1 | -27% | ? | 5% | 6% | -38%[12.7 µM] | -38%
Cc1cc2n(n1)C(c1ccccc1)Nc1ccccc1-2 (stereo not drawn) | -19% | -22% | -1% | 32% | -15%[59 µM] | -3%
Cc1cc(C)cc(NC(=S)NCCC(C)C)c1 | · | -64% | · | · | · | ·
Cc1ccsc1/C=N/Nc1ccc(F)cc1F | -34% | 40µM* | -2% | -29% | 1.3µM* | ?
Cc1cc(C)nc(SCC(=O)NN=C2CCCC2)n1 | 18µM* | 13% | 14% | ? | 12%[59 µM] | -19%
CCCCn1c(N)c(N(CCOC)C(=O)C2CCN(S(=O)(=O)c3ccc(C)c(C)c3)CC2)c(=O)[nH]c1=O | -18% | ? | · | 35% | 50µM* | -5%
CCOc1ccc(-c2[nH]nc3c2C(c2cc(OC)c(OC)cc2Br)C(C#N)=C(N)O3)cc1 (stereo not drawn) | · | 5% | · | · | · | ·
Cc1ccc(NC(=O)COC(=O)Cc2c[nH]c3ccccc23)cc1F | ? | ? | · | 9% | 35µM* | -35%
COc1ccc(N2CCN(C(=O)Cc3ccc(S(=O)(=O)N4CCOCC4)s3)CC2)cc1 | 45µM* | -13% | -3% | 50µM* | 45µM* | 40µM*
Brc1ccc(-c2ncc3ccccn23)cc1 | -15% | 0% | ? | 36% | ? | ?
CCn1c2ccccc2c2cc(Nc3cc(C)nc4ncnn34)ccc21 | ? | 0% | -25% | -5% | 45µM* | -30%
Cc1ccc(-c2nc(N)sc2CC(=O)OCC(=O)N(CCC#N)c2ccc(F)cc2)cc1 | · | -14% | · | · | · | ·
CC(C)C(=O)Nc1cccc(NC(=S)NC(=O)c2cccs2)c1 | -9% | 4% | 8% | 21% | ? | -6%
O=C(O)CNC/C=C/c1ccccc1 | · | -24% | · | · | · | ·
